# Inconclusive results are not listed. Entries that show only a call come without a potency. Activity calls are given as the source filed them. The call rests on the fitted dose curve; in most records, active means well fitted inhibition curve with a large enough effect; inconclusive means small, poorly fitted or top-dose-only effect; inactive means flat fitted curve, though single readings scatter.
# What was measured:
# Test in all cases: qHTS profiling for inhibitors of Plasmodium falciparum proliferation (AID 504749); further: nearly all actives have a fitted effect of over 60% in size
# Settings in all cases: P. falciparum in erythrocytes, SYBR Green DNA, 72 h; series mostly up to 28.7 µM
# CP305 = test system: CP305
# Outline: (§1)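 P. falciparum-infected erythrocytes (0.3% parasitemia, 2.5% hematocrit final) were exposed to compounds for 72 h at 37 C in 5% CO2, then lysed with SYBR Green buffer overnight at room temperature; parasite DNA fluorescence was normalized to artemisinin and DMSO controls.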
# CP315 = test system: CP315
# Outline: as §1
# CP325 = test system: CP325
# Outline: as §1
# CP329 = test system: CP329
# Outline: as §1
# CP335 = test system: CP335
# Outline: as §1
# DFO2036 = test system: DFO2036
# Outline: as §1
# DIV14 = test system: DIV14
# Outline: as §1
# DIV17 = test system: DIV17
# Outline: as §1
# DIV30 = test system: DIV30
# Outline: as §1
# Dd2 = test system: Dd2
# Outline: as §1
# ECU = test system: ECU
# Outline: as §1
# FAB9 = test system: FAB9
# Outline: as §1
# GB4 = test system: GB4
# Outline: as §1
# HB3 = test system: HB3
# Outline: as §1
# ICS = test system: ICS
# Outline: as §1
# JCK = test system: JCK
# Outline: as §1
# N140 = test system: N140
# Outline: as §1
# P93_24 = test system: P93_24
# Outline: as §1
# P94_40 = test system: P94_40
# Outline: as §1
# PAD = test system: PAD
# Outline: as §1
# Potency means the concentration at half of the fitted maximal effect.
SMILES,Potency (CP305),Potency (CP315),Potency (CP325),outcome (CP329),Potency (CP335),Potency (DFO2036),Potency (DIV14),Potency (DIV17),Potency (DIV30),Potency (Dd2),Potency (ECU),Potency (FAB9),Potency (GB4),Potency (HB3),Potency (ICS),Potency (JCK),Potency (N140),Potency (P93_24),Potency (P94_40),Potency (PAD)
O=c1[nH]cnc2[nH]ncc12,inactive,inactive,inactive,inactive,inactive,inactive,inactive,inactive,inactive,inactive,inactive,inactive,inactive,inactive,inactive,inactive,inactive,inactive,inactive,inactive
N#Cc1ccc(C(c2ccc(C#N)cc2)n2cncn2)cc1,inactive,inactive,inactive,inactive,inactive,inactive,inactive,inactive,inactive,inactive,inactive,inactive,inactive,inactive,inactive,inactive,inactive,inactive,inactive,inactive
NCCc1ccc(O)c(O)c1,inactive,inactive,inactive,inactive,inactive,inactive,inactive,inactive,inactive,inactive,inactive,inactive,inactive,inactive,inactive,inactive,–,inactive,inactive,inactive
Cc1cn[nH]c1,inactive,inactive,inactive,inactive,inactive,inactive,inactive,inactive,inactive,inactive,inactive,inactive,inactive,inactive,inactive,inactive,inactive,inactive,inactive,inactive
Cc1cc2c(C(C)C)c(O)c(O)c(C=O)c2c(O)c1-c1c(C)cc2c(C(C)C)c(O)c(O)c(C=O)c2c1O,–,–,–,–,–,–,–,–,–,11.2 µM (active),–,inactive,–,–,5.01 µM (active),–,–,–,–,–
CC(C)C[C@H](NC(=O)[C@@H](O)[C@H](N)Cc1ccccc1)C(=O)O,6.01 µM (active),12 µM (active),6.75 µM (active),–,6.01 µM (active),5.62 µM (active),4.78 µM (active),6.75 µM (active),6.01 µM (active),3.16 µM (active),7.94 µM (active),10 µM (active),4.78 µM (active),–,4.47 µM (active),–,7.94 µM (active),5.01 µM (active),7.08 µM (active),10 µM (active)
O=C1CCc2cc(OCCCCc3nnnn3C3CCCCC3)ccc2N1,inactive,inactive,inactive,inactive,inactive,–,inactive,inactive,inactive,–,–,–,inactive,–,inactive,inactive,–,–,–,–
CCOC(=O)C1=C[C@@]2(CC)CCCN3CCc4c(n1c1ccccc41)[C@H]32,13.5 µM (active),–,9.53 µM (active),–,12 µM (active),–,13.5 µM (active),7.57 µM (active),12 µM (active),–,–,–,7.57 µM (active),–,–,–,–,–,–,–
O=NN(CCCl)C(=O)NCCCl,inactive,inactive,inactive,inactive,–,–,inactive,inactive,inactive,inactive,inactive,inactive,–,inactive,–,inactive,inactive,inactive,inactive,inactive
NC(N)=NC(=O)c1nc(Cl)c(N)nc1N,–,inactive,–,inactive,–,–,9.53 µM (active),6.75 µM (active),–,–,–,–,15.1 µM (active),11.2 µM (active),2.24 µM (active),–,8.91 µM (active),7.08 µM (active),12.6 µM (active),8.91 µM (active)
CCOC(=O)C1=C[C@]2(CC)CCCN3CCc4c(n1c1ccccc41)[C@@H]32,–,–,–,–,–,–,12 µM (active),15.1 µM (active),13.5 µM (active),–,–,–,–,–,8.91 µM (active),–,12.6 µM (active),12.6 µM (active),–,–
CCCc1nn(C)c2c(=O)[nH]c(-c3cc(S(=O)(=O)N4CCN(C)CC4)ccc3OCC)nc12,inactive,inactive,inactive,inactive,inactive,inactive,inactive,inactive,–,inactive,inactive,inactive,inactive,inactive,11.2 µM (active),inactive,inactive,inactive,inactive,inactive
NC[C@H](O)c1ccc(O)c(O)c1,inactive,inactive,inactive,inactive,inactive,inactive,–,inactive,inactive,inactive,inactive,inactive,inactive,inactive,inactive,inactive,inactive,inactive,inactive,inactive
CNC[C@H](O)c1cccc(O)c1,inactive,–,inactive,inactive,–,inactive,inactive,inactive,inactive,inactive,inactive,inactive,inactive,inactive,inactive,inactive,inactive,inactive,inactive,–
CCOC(=O)N1CCC(=C2c3ccc(Cl)cc3CCc3cccnc32)CC1,–,–,–,–,–,inactive,7.57 µM (active),9.53 µM (active),13.5 µM (active),–,12.6 µM (active),inactive,12 µM (active),–,2.24 µM (active),–,3.98 µM (active),–,11.2 µM (active),3.16 µM (active)
Cn1cnc([N+](=O)[O-])c1Sc1ncnc2nc[nH]c12,inactive,inactive,inactive,inactive,inactive,inactive,inactive,–,inactive,inactive,8.91 µM (active),inactive,–,inactive,–,inactive,–,–,–,inactive
CN1CCN(CCCN2c3ccccc3Sc3ccc(C(F)(F)F)cc32)CC1,–,–,–,–,5.36 µM (active),8.91 µM (active),8.49 µM (active),7.57 µM (active),16.9 µM (active),12.6 µM (active),–,inactive,7.57 µM (active),–,8.91 µM (active),–,8.91 µM (active),2.24 µM (active),12.6 µM (active),12.6 µM (active)
Nc1nc2ccc(OC(F)(F)F)cc2s1,inactive,inactive,inactive,inactive,inactive,inactive,–,inactive,inactive,inactive,inactive,inactive,inactive,inactive,inactive,inactive,inactive,inactive,–,inactive
C1COC(NC(C2CC2)C2CC2)=N1,inactive,inactive,–,–,inactive,–,–,–,inactive,inactive,–,inactive,–,inactive,–,inactive,–,–,–,11.2 µM (active)
COc1ccc2nc(S(=O)Cc3ncc(C)c(OC)c3C)[nH]c2c1 (configuration not stated),inactive,inactive,inactive,inactive,inactive,inactive,–,–,inactive,inactive,inactive,inactive,–,inactive,14.1 µM (active),inactive,inactive,inactive,inactive,–
CCCc1nc2c(C)cc(-c3nc4ccccc4n3C)cc2n1Cc1ccc(-c2ccccc2C(=O)O)cc1,inactive,inactive,inactive,inactive,6.01 µM (active),–,–,0.675 µM (active),–,5.01 µM (active),–,inactive,–,10 µM (active),0.631 µM (active),–,1.41 µM (active),–,1.78 µM (active),1 µM (active)
C#Cc1cccc(Nc2ncnc3cc(OCCOC)c(OCCOC)cc23)c1,inactive,inactive,–,inactive,–,–,8.49 µM (active),15.1 µM (active),–,inactive,–,inactive,–,–,11.2 µM (active),inactive,–,–,12.6 µM (active),11.2 µM (active)
CC(c1cc2ccccc2s1)N(O)C(N)=O (configuration not stated),inactive,–,inactive,inactive,inactive,inactive,inactive,inactive,inactive,inactive,inactive,inactive,inactive,inactive,inactive,inactive,inactive,inactive,inactive,inactive
Cc1ccccc1C(OCCN(C)C)c1ccccc1 (configuration not stated),–,–,–,–,–,–,6.75 µM (active),7.57 µM (active),–,inactive,inactive,inactive,–,inactive,–,–,12.6 µM (active),–,–,inactive
Cc1c(C)c2c(c(C)c1O)CCC(C)(COc1ccc(CC3SC(=O)NC3=O)cc1)O2 (configuration not stated),inactive,inactive,inactive,inactive,inactive,inactive,15.1 µM (active),–,–,–,–,inactive,12 µM (active),inactive,–,inactive,–,–,10 µM (active),–
OC(CN1CCC(Cc2ccc(F)cc2)CC1)c1ccc(Cl)cc1 (configuration not stated),–,inactive,inactive,inactive,3.79 µM (active),–,1.07 µM (active),0.953 µM (active),1.9 µM (active),2.51 µM (active),1.58 µM (active),–,1.2 µM (active),8.91 µM (active),0.355 µM (active),2 µM (active),0.794 µM (active),1.58 µM (active),1.58 µM (active),0.631 µM (active)
Cc1oncc1C(=O)Nc1ccc(C(F)(F)F)cc1,inactive,inactive,inactive,inactive,inactive,inactive,inactive,–,inactive,inactive,inactive,inactive,–,–,3.16 µM (active),inactive,inactive,–,inactive,inactive
Clc1ccc(Nc2nnc(Cc3ccncc3)c3ccccc23)cc1,inactive,inactive,inactive,inactive,–,inactive,–,–,–,–,14.1 µM (active),inactive,inactive,inactive,–,inactive,–,–,–,–
